LmPK inh – qHTS Assay for Inhibitors of Leishmania Mexicana Pyruvate Kinase (LmPK); Q27686; purified LmPK, Kinase-Glo ATP luminescence, 1 h; Potency, µM (series often up to 57.5 µM), for the others: top-dose activity change, negative = inhibition, hits mostly inhibitors; actives 0.37% (n = 290,000); AID 1721, 2009; note: potency is the fitted concentration of half-maximal effect; % is set by controls: 0 for no effect and ±100 for the full control effect
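In 50 mM imidazole pH 7.2 with 7 mM MgCl2, LmPK (0.1 nM) turned over PEP (0.5 mM) and ADP (0.1 mM) for 1 h at room temperature. Luciferase read-out of ATP.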
FBPA Giardia inh – qHTS Assay for Inhibitors of Fructose-1,6-bisphosphate Aldolase from Giardia Lamblia | A8B2U2 | purified Giardia FBPA | Potency, µM (titrated, usually from 59.6 µM), for inactives: at the top dose activity, negative = inhibition, most hits filed as inhibitors | actives 0.71% (n = 290,000); note: potency is the fitted concentration of half-maximal effect; % is set by controls: 0 for no effect and ±100 for the full control effect; nearly all actives have a fitted effect of over 55% in size
Target sequence (A8B2U2 whole entry, looked up): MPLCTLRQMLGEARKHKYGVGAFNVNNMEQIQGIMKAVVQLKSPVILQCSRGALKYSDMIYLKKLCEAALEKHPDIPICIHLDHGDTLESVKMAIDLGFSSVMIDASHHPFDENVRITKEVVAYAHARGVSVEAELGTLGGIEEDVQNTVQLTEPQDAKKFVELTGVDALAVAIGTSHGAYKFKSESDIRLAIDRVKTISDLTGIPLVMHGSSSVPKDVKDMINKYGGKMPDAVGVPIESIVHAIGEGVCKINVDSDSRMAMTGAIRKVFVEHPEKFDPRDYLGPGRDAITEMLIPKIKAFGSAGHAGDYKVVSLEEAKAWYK
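40 nM FBPA preincubated 10 min at RT with compound (up to 57.5 uM final), then substrate plus GAPDH/TPI/NAD/arsenate coupling and diaphorase/resazurin added. Fluorescence read after 20 min at RT, 525/598 nm.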
Sm TGR inh – qHTS Assay for the Inhibitors of Schistosoma Mansoni Peroxiredoxins | Schistosoma mansoni thioredoxin glutathione reductase (TGR), Q962Y6 | purified TGR, DTNB reduction, TNB absorbance 405 nm | Potency, µM (highest dose often 114 µM), inactives show at the highest dose activity change, negative = inhibition, actives largely listed as inhibitors | actives 3% (n = 360,000) | AID 485364, 2010; note: potency is the fitted concentration of half-maximal effect; % is set by controls: 0 for no effect and ±100 for the full control effect; nearly all actives have a fitted effect of over 60% in size
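Kinetic colorimetric format: TGR-catalysed, NADPH-driven DTNB reduction monitored via TNB absorbance. Enzyme dispensed at 20 nM; compound exposure 15 min at room temperature before reaction start.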
Shiga inhibitor – A qHTS for Small Molecule Inhibitors of Shiga Toxin | Vero cells, Shiga toxin protein synthesis inhibition reporter | inhibition, % at 38.7 µM | AID 2315, 2010 | actives 9.2% (n = 290,000); in the data active = inhibition mostly above about 28%, no sharp cut-off; inactive = mostly below about 43%; note: 0% is about no effect
CHX counter – Cycloheximide Counterscreen for Small Molecule Inhibitors of Shiga Toxin; cell reporter, cycloheximide protein synthesis inhibition counterscreen; max response, %; actives 12% (n = 300,000); AID 2314, 2010; in the data active = max response mostly above about 13%, no sharp cut-off; inactive = mostly below about 14%; note: read at 38.3 µM for the half of the compounds with a filed dose; 0% is about no effect
Tb PYK inh – qHTS of Trypanosoma Brucei Inhibitors. TbPYK enzyme, Kinase-Glo Plus ATP luminescence, 45 min. pyruvate kinase (Trypanosoma brucei), Q57TT1. Potency, µM (top dose mostly 76.8 µM), for inactives: at the highest dose activity, negative = inhibition, most hits filed as inhibitors. actives 0.12% (n = 410,000); note: potency is the fitted concentration of half-maximal effect; % is set by controls: 0 for no effect and ±100 for the full control effect; nearly all actives have a fitted effect of over 50% in size
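Assay buffer: 50 mM TEA pH 7.2, 100 mM KCl, 10 mM MgCl2, 0.05% BSA, 0.01% Tween-20. Pyruvate kinase from T. brucei plus substrate met compound, then ADP (130 uM final). Luminescence was read post 45 min RT.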
* marks the source's active call; other numbers are inactive results; ? = inconclusive; . = no result shown; [ ] = dose if it differs, or a comment. Many of the other results were omitted from the sample, so hits are more common in it than they were. Unless noted, calls come from the whole dose curve; as a rule, active = well fitted curve in the direction sought with a large enough effect; inconclusive = small, poorly fitted or top-dose-only effect, or another doubt; inactive = no such curve, though single readings can be large; an effect the other way counts as inactive or inconclusive.

SMILES	LmPK inh	FBPA Giardia inh	Sm TGR inh	Shiga inhibitor	CHX counter	Tb PYK inh
O=C(CSc1ccc(-c2cccnc2)nn1)Nc1ccc(F)cc1	2.7%	1.7%	0.6%	15.5	4.7	-0.3%
O=C(c1ccco1)N1CCC2(CCN(Cc3ccncc3)CC2)CC1	.	1.7%	.	.	.	4.1%
O=C(CSc1ccc(-c2ccco2)nn1)NC1CCCCC1	6.1%	-11.3%	8.91µM*	25.2	12.4	-15.0%
O=C(CN1CCOCC1)N/N=C/c1ccc(C(=O)O)cc1	0.8%	-0.4%	-1.0%	84.8*	52.9*	-5.8%
Cc1ccc2c(c1)N(C(=O)CCC(=O)NCc1cccc(F)c1)CC(C)O2 (stereo not drawn)	.	.	-10.6%	.	.	0.4%
COc1cccc(CNc2cnc3ccccc3c2)c1O	-1.8%	-15.2%	0.0%	44.3*	30.1*	-8.6%
Cc1cccc(-c2nc(SCC(=O)N3CCc4ccccc43)c3c(=O)n(C)c(=O)n(C)c3n2)c1	.	.	1.4%	.	.	0.7%
Cc1ccc(Cl)cc1NC(=O)Cn1c(=O)n(Cc2ccccc2)c(=O)c2oc3ccccc3c21	.	.	0.9%	.	.	-0.6%
COc1ccc(-n2ncc3c2CC(C)(C)CC3NC(=O)C2CCN(C(C)=O)CC2)cc1 (stereo not drawn)	-8.4%	.	5.4%	22.9*	19.3*	2.0%
O=C(NC(=O)c1ccccc1F)OCc1ccc(Cl)cc1Cl	2.9%	-0.3%	-10.1%	69.3*	26.4*	-3.7%
Cn1cc(NC(=O)c2cc(NC(=O)c3cc(NC=O)cn3C)cn2C)cc1C(=O)NCCC(=N)N	-1.8%	?	14.1µM*	-3.3	-5.1	1.4%
COc1ccccc1OCC(=O)N1CCN(c2ccccc2OC)CC1	5.0%	9.1%	-5.3%	-10.6	9.3	2.2%
Cc1ccc(NC(=O)C(C)Sc2nc(=O)cc(N)n2-c2cccc(C)c2)cc1 (stereo not drawn)	.	.	-8.2%	.	.	9.4%
Cc1ccc(C(=O)Nc2ccc(Cl)cn2)cc1	-25.9%	-13.7%	-3.8%	54.8*	33.8*	1.6%
O=C(N/N=C/c1cn(-c2ccccc2)nc1-c1cccs1)c1ccccc1F	2.6%	-5.2%	2.9%	82.8*	20.0*	1.1%
CCOc1ccc(N2C(=O)C(Cl)=C(N3CCOCC3)C2=O)cc1	0.7%	-0.5%	22.4µM*	.	-4.7	-12.1%
COc1ccc(NC(=O)N2CCC3(CC2)OCCO3)cc1OC	-1.3%	-4.3%	-1.3%	-17.3	-3.8	2.3%
COC(=O)[C@@]1(Cc2ccc(OC)cc2)[C@H]2c3cc(C(=O)N(C)C)n(Cc4ccc(C)o4)c3C[C@H]2CN1C(=O)c1ccccc1	.	-6.4%	.	.	.	.
COc1cccc(N2CCN(S(=O)(=O)c3ccc4c(c3)oc(=O)n4C)CC2)c1	-1.5%	14.4%	-13.2%	15.4	16.6*	1.8%
CCOC(=O)c1cccc(NC(=O)c2cc(S(=O)(=O)N3CCCCCC3)cn2C)c1	.	.	-1.4%	.	.	-1.0%
c1ccc(CNc2nc3ccccc3[nH]2)cc1	-8.4%	3.8%	9.5%	173.7	25.5*	10.8%
COc1ccccc1Cn1cc(C(=O)c2ccc(C)cc2)c(=O)c2cc(F)cc(F)c21	.	.	0.2%	.	.	-1.3%
O=C1c2oc3ccc(Cl)cc3c(=O)c2C(c2ccco2)N1CCN1CCOCC1 (stereo not drawn)	2.6%	-21.1%	35.5µM*	17.9	-2.9	-1.1%
O=C(Oc1ccc2ccccc2c1Br)N1CCCCCC1	-12.0%	6.2%	-16.7%	116.9*	35.6*	-20.4%
COc1ccc(CNC(=O)C2CCN(S(=O)(=O)N3CCCC3)CC2)c(OC)c1	2.4%	6.1%	0.0%	-14.9	8.9	-22.0%
SMILES	LmPK inh	FBPA Giardia inh	Sm TGR inh	Shiga inhibitor	CHX counter	Tb PYK inh
CC(C)(C)OC(=O)N1CCC(c2c(C(=O)NCCc3ccccc3)cnn2-c2ccc(F)cc2)CC1	.	.	-1.3%	.	.	5.1%
Cc1cc(C)cc(NC(=O)c2ccc3c(c2)CCN3S(C)(=O)=O)c1	-3.8%	4.5%	-24.9%	17.3	23.4	1.5%
COc1ccc(NC(=O)COc2ccc(/C=N/O)cc2OC)cc1	3.4%	-4.9%	4.8%	52.4*	31.1*	0.3%
Cc1ccc(C)c(N2CCN(C(=O)CCS(=O)(=O)c3ccc4c(c3)oc(=O)n4C)CC2)c1	5.5%	.	39.8µM*	-3.4	19.0	0.7%
COC(=O)/C=C1\S/C(=N/N=C/c2ccccc2)NC1=O	-16.2%	-0.1%	-13.6%	-4.1	9.9	-22.8%
NC(=O)C1CCN(C(=O)COc2ccc3ccccc3c2Br)CC1	-0.2%	.	-19.2%	12.8	6.1	-4.9%
O=C(NCc1ccccc1F)C1CCCN(S(=O)(=O)c2ccc(-n3cnnn3)cc2)C1 (stereo not drawn)	2.1%	9.5%	-8.3%	-6.7	-0.7	-5.5%
CCOC(c1cc(OC)cc([N+](=O)[O-])c1OC)C(C)C(OC)[C@@H](C)/C=C/CC(=O)OC (stereo partly drawn)	.	-0.9%[12.9 µM]	.	.	.	.
N/C(=N\OC(=O)COc1cc(Cl)c(Cl)cc1Cl)c1ccccn1	-5.4%	-3.5%	9.2%	90.6*	39.5*	-1.2%
C/C(=N/NC(=O)Cc1ccccc1)c1ccc(C)s1	3.5%	0.8%	-13.6%	-27.9	25.4*	3.2%
O=C(O)CCCc1ccc(N(CCCl)CCCl)cc1	1.2%	2.5%	50.1µM*	-9.6	-1.4	4.3%
Cc1cc(C)nc(Oc2ccc(Br)cc2Br)n1	0.7%	1.4%	12.2%	77.1*	25.2*	1.1%
O=C(Nc1ccc(OCC(F)(F)C(F)F)c(C(F)(F)F)c1)c1ccccc1O	6.3%	4.5%	-19.8%	52.1*	20.7*	1.1%
COc1ccc(-n2ncc3c2CC(C)(C)CC3NC(=O)c2ccoc2C)cc1 (stereo not drawn)	-17.0%	.	?	15.4	16.7*	3.0%
O=C(CC(c1ccco1)S(=O)(=O)c1ccccc1)c1ccc(F)cc1 (stereo not drawn)	-10.0%	-1.5%	1.58µM*	38.9*	25.0*	-7.5%
Cc1cccc(-n2ncc3c(=O)[nH]c(SCC(=O)N4CC(=O)Nc5ccccc54)nc32)c1	.	.	-1.5%	.	.	-0.8%
COc1ccc(NC(=O)c2ccc(S(=O)(=O)N(C)c3ccccc3)cc2)cn1	-0.1%	-3.4%	2.4%	15.6	14.6	-1.3%
O=[N+]([O-])c1cccc(S(=O)(=O)Nc2ccc3cn[nH]c3c2)c1	.	.	.	.	.	2.1%
Cc1cnn(-c2cc(N/N=C/c3cccc(F)c3)ncn2)c1	-3.6%	1.8%	-12.6%	-9.7	-3.6	-0.3%
Cc1c(Cl)ccc2sc(N3CCN(C(=O)CCS(=O)(=O)c4ccc(F)cc4)CC3)nc12	.	.	0.4%	.	.	0.5%

Compound activity: PubChem BioAssay, National Center for Advancing Translational Sciences (NCATS)
